# Test results reported in PubChem BioAssay (NCI).
# This is part of a sample that, as a whole, favours compounds with a hit. Of some 79,000 tested, about 15% had one in any assay. Activity calls are given as the source filed them. Cut-off read from the data, not from the text of the source: active = growth inhibition above about 70%; inactive = the rest.
# Experiment: NCI Yeast Anticancer Drug Screen. Data for the bub3 strain (AID 167)
# Conditions: S. cerevisiae bub3 mutant strain, at 50.0 µM, active compounds read high
# How it was run: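 Screening used yeast with an engineered genetic alteration affecting cell cycle control. Compound-exposed cultures were compared with vehicle cultures, and reduced growth was taken as inhibition.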
row,SMILES,growth inhibition
1,Nc1nc(Cc2ccccc2)nc2[nH]ncc12,-8.9% (inactive)
2,O=S(=O)(O)C(Nc1ccc(Cl)cc1)c1ccccc1 (stereo not drawn),11.2% (inactive)
3,CC(=O)OC1C=CCC2C(=O)C3=C(C(=O)c4ccccc4C3=O)C(=O)C12 (stereo not drawn),65% (inactive)
4,O=C(Cl)CN1C(=O)c2ccccc2C1=O,-12.3% (inactive)
5,Cc1cc(=O)[nH]c(NN)n1,21.9% (inactive)
6,O=C1CCCC/C1=C\c1ccc([N+](=O)[O-])cc1,21.8% (inactive)
7,CCN(CC)c1cccc(C(=O)OCCNCC(C)C)c1,49.1% (inactive)
8,COC(=O)CCC(C)C1CCC2C3CCC4CC5CCC4(C)C3(O5)C(Br)C(Br)C12C (stereo not drawn),-25.5% (inactive)
9,Fc1cccc(C2SCc3nc4cc5ccccc5cc4n32)c1 (stereo not drawn),-19.7% (inactive)
10,O=c1[nH][nH]c(=O)c2c1ncn2Cc1ccccc1,-14.9% (inactive)
11,CC(=O)OCC1OC(n2nc(C#N)c(C#N)n2)C(OC(C)=O)C1OC(C)=O (stereo not drawn),-5.85% (inactive)
12,c1ccc2c[n+]3cc4ccccc4cc3cc2c1,33% (inactive)
13,O=[N+]([O-])c1ccc(C=Nc2ccc3c(c2)Cc2ccccc2-3)cc1,-16.4% (inactive)
14,CCOC(=O)c1ncn2c1[nH]c(=O)c1ccccc12,-9.5% (inactive)
15,CCCc1ccc(N=Nc2ccc(C(=O)O)cc2)cc1,-11.9% (inactive)
16,COC(=O)NN=C1C(C)(C)C(=NNC(=O)OC)C1(C)C,-17.6% (inactive)
17,CCCCCCCCCC/C=C/c1c(C)[nH]c2ccccc2c1=O,-8.45% (inactive)
18,CC1(O)CC2C=CC1CC2 (stereo not drawn),9.55% (inactive)
